Laboratory results reported in PubChem BioAssay (NCATS).
Inconclusive results are not listed. A call without a number means that no potency is given here. The source made the active and inactive calls. Unless noted, calls come from the whole dose curve; as a rule, active = well fitted curve in the direction sought with a large enough effect; inconclusive = small, poorly fitted or top-dose-only effect, or another doubt; inactive = no such curve, though single readings can be large; an effect the other way counts as inactive or inconclusive.

Legend:
[1] = qHTS for Inhibitors of the Functional Ribonucleoprotein Complex (vRNP) of Lassa (LASV) Arenavirus: LASV Primary Screen - GLuc reporter signal (AID 1347082; calls by dose curve; tested in HEK293 reporter line; note: series mostly up to about 57 µM; nearly all actives have a fitted effect of over 60% in size)
[2] = qHTS for Inhibitors of the Functional Ribonucleoprotein Complex (vRNP) of Lassa (LASV) Arenavirus: Viability assay - alamar blue signal for LASV Primary Screen (AID 1347083; calls by dose curve; tested in HEK293 reporter line; note: series mostly up to about 57 µM; nearly all actives have a fitted effect of over 80% in size)
[3] = qHTS for Inhibitors of the Functional Ribonucleoprotein Complex (vRNP) of Lymphocytic Choriomeningitis Arenaviruses (LCMV): Viability assay - alamar blue signal for LCMV Primary Screen (AID 1347085; calls by dose curve; tested in HEK293 reporter line; note: series mostly up to about 57 µM; nearly all actives have a fitted effect of over 80% in size)
[4] = molecular target: Nucleoprotein (Lymphocytic choriomeningitis virus (strain Armstrong)) (UniProt P09992); experiment: qHTS for Inhibitors of the Functional Ribonucleoprotein Complex (vRNP) of Lymphocytic Choriomeningitis Arenaviruses (LCMV): LCMV Primary Screen - GLuc reporter signal (AID 1347086; calls by dose curve; note: series mostly up to about 57 µM; nearly all actives have a fitted effect of over 70% in size)
[5] = qHTS of pediatric cancer cell lines to identify multiple opportunities for drug repurposing: Primary screen for DAOY cells (AID 1347090); note: series mostly up to about 46 µM; nearly all actives have a fitted effect of over 55% in size
In short: (§1)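 Cell viability, CellTiter-Glo luminescence; 500-1,000 cells/well, 8- or 11-point titration, 48 h compound exposure at 37 degrees C, 5% CO2. Controls: DMSO neutral, bortezomib 2.3 µM final as positive.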

[6] = qHTS of pediatric cancer cell lines to identify multiple opportunities for drug repurposing: Primary screen for A673 cells (AID 1347092); note: nearly all actives have a fitted effect of over 45% in size; note: potency is the fitted concentration of half-maximal effect
In short: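 A673 cells (500-1,000 cells/well in growth media) were pre-incubated 5 h at 37 degrees C, then exposed to compounds for 48 h. Viability was read as CellTiter-Glo luminescence; concentration-response curves came directly from the primary screen.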

[7] = qHTS of pediatric cancer cell lines to identify multiple opportunities for drug repurposing: Primary screen for SK-N-MC cells (AID 1347093); note: potency is the fitted concentration of half-maximal effect
In short: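 Metabolically active cells were quantified by ATP-dependent luminescence (CellTiter-Glo, 15 min at room temperature) following 48 h treatment. Cells had been plated at 500-1,000 per well and settled for 5 h beforehand.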

[8] = qHTS of pediatric cancer cell lines to identify multiple opportunities for drug repurposing: Primary screen for SJ-GBM2 cells (AID 1347091)
In short: as §1

Sequence of Nucleoprotein (Lymphocytic choriomeningitis virus (strain Armstrong)) (P09992 whole entry, looked up): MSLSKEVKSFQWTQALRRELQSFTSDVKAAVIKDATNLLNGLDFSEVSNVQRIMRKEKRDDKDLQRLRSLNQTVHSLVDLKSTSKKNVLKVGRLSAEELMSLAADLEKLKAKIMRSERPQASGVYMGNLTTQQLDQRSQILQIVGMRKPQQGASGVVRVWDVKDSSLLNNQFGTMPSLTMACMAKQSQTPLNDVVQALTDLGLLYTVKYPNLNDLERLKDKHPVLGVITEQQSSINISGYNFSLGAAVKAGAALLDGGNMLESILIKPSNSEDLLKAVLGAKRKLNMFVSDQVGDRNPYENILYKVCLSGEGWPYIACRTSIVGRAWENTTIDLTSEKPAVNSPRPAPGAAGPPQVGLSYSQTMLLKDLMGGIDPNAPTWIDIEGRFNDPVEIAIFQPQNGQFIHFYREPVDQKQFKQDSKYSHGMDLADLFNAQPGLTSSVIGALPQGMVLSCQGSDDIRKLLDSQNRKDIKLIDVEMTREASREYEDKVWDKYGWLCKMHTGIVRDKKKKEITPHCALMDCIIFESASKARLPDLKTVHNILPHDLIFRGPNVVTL

SMILES | Potency [1] | Potency [2] | Potency [3] | Potency [4] | Potency [5] | Potency [6] | Potency [7] | Potency [8]
O=c1oc2ccccc2c(O)c1Cc1c(O)c2ccccc2oc1=O | inactive | inactive | inactive | inactive | inactive | inactive | 15 µM (active) | –
CC(C(=O)c1ccccc1)N(C)C (stereo unspecified) | inactive | inactive | inactive | inactive | inactive | inactive | inactive | inactive
COC(=O)[C@@H](N)CCCN/C(N)=N/[N+](=O)[O-] | inactive | inactive | inactive | inactive | inactive | inactive | inactive | inactive
CCN[C@@H](C)Cc1cccc(C(F)(F)F)c1 | inactive | inactive | inactive | inactive | inactive | inactive | inactive | inactive
C[C@]12Cc3cn[nH]c3C[C@@H]1CC[C@@H]1[C@@H]2CC[C@@]2(C)[C@H]1CC[C@]2(C)O | inactive | inactive | inactive | inactive | – | inactive | – | –
Oc1ccc(Cl)cc1 | inactive | inactive | inactive | inactive | inactive | inactive | inactive | inactive
O=C(O)c1ccc(=O)[nH]c1 | inactive | inactive | inactive | inactive | inactive | inactive | inactive | inactive
CCOP(=S)(OCC)Oc1ccc2c(C)c(Cl)c(=O)oc2c1 | inactive | inactive | inactive | inactive | inactive | 0.001 µM (active) | inactive | inactive
C=CCC1([C@H](C)CCC)C(=O)NC(=O)NC1=O | inactive | inactive | inactive | inactive | inactive | inactive | inactive | inactive
C[C@@H]1CC2=CC(=O)CC[C@@H]2[C@H]2CC[C@@]3(C)[C@@H](CC[C@]3(C)O)[C@@H]21 | inactive | inactive | inactive | inactive | inactive | inactive | inactive | inactive
